Screen size: about 2,100 compounds; about 590 (28%) were called active. About 42% were inconclusive and are not listed. The call rests on the fitted dose curve; in most records, active means well fitted inhibition curve with a large enough effect; inconclusive means small, poorly fitted or top-dose-only effect; inactive means flat fitted curve, though single readings scatter. This is one part of the list.
Target: DNA dC->dU-editing enzyme APOBEC-3F (Homo sapiens) (UniProt Q8IUX4)
Experiment: qHTS for inhibitors of Vif-A3F interactions: Cherry picks; further: nearly all actives have a fitted effect of over 70% in size;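 on Max response: % of control where 0% means no effect; active compounds raise eYFP fluorescence by blocking Vif-driven A3F loss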
Details: HeLa A3F-eYFP + Vif (tagged APOBEC3F with the HIV-1 protein that degrades it), eYFP fluorescence, 24 h
How it was run: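 HeLa cells stably expressing A3F-eYFP plus Vif, cultured overnight, then exposed to compounds at several concentrations for 24 h at 37 deg C. Reduced Vif-driven degradation read as rising eYFP fluorescence (488 nm ex/500-530 nm em) by laser-scanning cytometry; MG132 as positive control.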
Potency means the concentration at half of the fitted maximal effect.

Sequence of DNA dC->dU-editing enzyme APOBEC-3F (Homo sapiens) (Q8IUX4 whole entry, looked up): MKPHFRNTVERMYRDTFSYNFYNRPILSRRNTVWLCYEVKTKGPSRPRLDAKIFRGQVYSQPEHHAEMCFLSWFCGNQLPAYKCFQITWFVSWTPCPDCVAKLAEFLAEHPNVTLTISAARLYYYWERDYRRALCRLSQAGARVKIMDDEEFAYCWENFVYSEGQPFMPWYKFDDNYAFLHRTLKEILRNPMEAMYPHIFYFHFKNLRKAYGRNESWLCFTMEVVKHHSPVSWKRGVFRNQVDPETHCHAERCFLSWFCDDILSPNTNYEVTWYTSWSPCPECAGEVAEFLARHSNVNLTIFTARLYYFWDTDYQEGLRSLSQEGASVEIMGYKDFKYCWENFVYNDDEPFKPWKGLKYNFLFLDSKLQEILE

Max response, inactive:
Cc1cccc(C)c1Nc1nc2ccccc2nc1NS(=O)(=O)c1ccccc1 -12.4%
Cc1cc(-n2c(SCC(=O)Nc3ccc(Br)cc3)nc3n[nH]c(C)c3c2=N)ccc1Cl -24.1%
COc1ccccc1NC(=O)Cc1ccc(-c2ccccc2)cc1 3.04%
CC(=O)Nc1ccc2c(c1)Cc1ccc(Cl)cc1-2 -9.88%
CCCOc1cc(N(CC)CC)ccc1/C=C(/C#N)c1nc2ccc(C)cc2[nH]1 0.514%
COc1ccc(C2=CC(c3ccc(N(C)C)cc3)n3nnnc3N2)cc1 (stereo unspecified) -6.88%
O=C(OC12CC3CC(CC(C3)C1)C2)c1ccc(NCc2cc(O)ccc2O)cc1 -13.8%
COc1ccc(NC(=O)c2ccc(NC(=O)C(C)C)cc2)c([N+](=O)[O-])c1 -19.6%
COc1ccc(NC(=O)/C(C#N)=C/C=C/c2ccco2)cc1 -30%
COc1ccc(C(=O)NC(=S)NCc2cccnc2)cc1Cl -3.18%
CCOC1=C/C(=C/c2c(N)n3nc(-c4ccccc4)sc3nc2=O)C=CC1=O 3.18%
O=C(CN1C(=O)CSc2ncccc21)Nc1cccc(Cl)c1 -15.2%
O=c1[nH]c2ccccc2n2c(=S)[nH]nc12 -3.48%
COc1ccc(C(=O)Nc2ccc3c(c2)N(C)C(=O)c2ccccc2S3)cc1OC -28.4%
COc1cc(OC)cc(C(=O)Nc2ccc(N3CCN(C(=O)c4cccs4)CC3)cc2)c1 -11.5%
COCCNC(=S)N/N=C(\C)c1ccccc1O 0.575%
Cc1cccc(N=C2NC(=O)/C(=C/c3cccn3C)S2)c1 -9.23%
CC(=O)Nc1ccc(Nc2c3c4c(cccc4n(C)c2=O)C(=O)c2ccccc2-3)cc1 -27.5%
CSc1nsc(/C=C/Nc2ccc(F)cc2)c1C#N -9.4%
CCOC1=C2CN(S(=O)(=O)c3ccc(C)cc3)[C@H](c3cccc4ccccc34)C[C@H]2C(C#N)(C#N)C(C#N)(C#N)C1 -5.21%
O=C1[C@@H]2[C@@H](CN3CN(c4ccccc4)N=C(c4ccccc4)[C@@]23c2ccccc2)C(=O)N1c1ccccc1 -0.723%
NC(=S)N/N=C/c1ccccc1OC(=O)/C=C/c1ccccc1 -3.11%
CC1CC(=O)C2=C(C1)OC(N)=C(C#N)C2c1coc2ccccc2c1=O (stereo unspecified) -25.1%
O=C(NC(=S)Nc1ccc(N2CCCCC2)c(Cl)c1)c1ccc2c(c1)OCCO2 -28.8%
COc1cccc(C2CC(c3ccccc3)=NN2S(=O)(=O)c2ccc(C)cc2)c1OC (stereo unspecified) -28.4%
c1ccc2[nH]c(NN=C3CCCCCC3)nc2c1 2.02%
COc1ccc(C2=NOC(C(=O)NCc3ccc(F)cc3)C2)cc1 (stereo unspecified) -16.1%
COc1cccc(NC(=O)Nc2nc(-c3ccc(OC)c(OC)c3)cs2)c1 -25.2%
O=C(NN=Cc1c(O)ccc2ccccc12)c1ccc2c(c1)OCO2 -14.5%
O=C(C(=O)N1CCN(c2ccccc2Cl)CC1)c1c[nH]c2ccccc12 2.85%
CCOC(=O)c1ccc(NC(=S)Nc2cccc(C)n2)cc1 -6.7%
CCCC1=[N+](CC(=O)c2ccc(Br)cc2)CCn2cccc21 -4.77%
CCC(=O)Nc1nc2ccc(NC(=O)c3cc(OC)c(OC)c(OC)c3)cc2s1 -4.22%
COc1ccc(NC(=O)CN2C(=O)C3(SCC(=O)N3c3ccccc3)c3ccccc32)cc1Cl (stereo unspecified) -11.4%

Potency, active:
N#CCSc1ccccc1NC(=O)CN1C(=O)C2CC=CCC2C1=O (stereo unspecified) 14 µM
Nc1c(C(=O)N/N=C/c2cccnc2)oc2nc(-c3ccccc3)cc(-c3ccco3)c12 13 µM
CCN1/C(=C/C=C2/SC(=Nc3cccc4ncccc34)N(C)C2=O)Sc2ccccc21 16.4 µM
CCN1/C(=C/c2cc[n+](C)cc2)C=Cc2cc(C)ccc21 11.6 µM
CN(C)c1ccc(/C=C/c2ccnc3ccccc23)cc1 13 µM
CC(=O)Oc1cccc(N2C(=O)c3cccc4c([N+](=O)[O-])ccc(c34)C2=O)c1 14 µM
CCOC(=O)Cc1csc(NC(=O)c2sc3nc4c(C)cc(C)cc4cc3c2N)n1 20.6 µM
CN(C)c1ccc(/C=C/c2cc(N(C)C)nc3ccccc23)cc1 9.2 µM
Cc1cc(C)c2nc(SCC(=O)N3CC(=O)Nc4ccccc43)c(C#N)cc2c1 3.96 µM
COc1cccc(N2CC(O)=C(c3nc4ccccc4s3)C2=N)c1 5.59 µM
C=CCn1cc(/C=C/c2cc[n+](C)cc2)c2ccccc21 2.23 µM
CN(C)c1ccc(/C=C(/C#N)C(=O)Nc2nc3c(s2)CCN(Cc2ccccc2)C3)cc1 0.704 µM
COc1cc(/C=C/C(=O)c2ccc3c(c2)OCCO3)cc(Br)c1OCC(=O)N(C)C 15.8 µM
CN(C)c1ccc(/C=C/c2ccnc3c(Cl)ccc(Cl)c23)cc1 6.51 µM
Cn1cccc1/C=C1\SC(=Nc2ccc(O)cc2)NC1=O 12.5 µM
C[C@]12CCC[C@H](O1)c1c(cc3c(c1O)C(=O)c1c(O)cc(O)cc1C3=O)O2 14.6 µM
Cc1cc(/C=C/c2ccnc3ccccc23)ccc1N 14.6 µM
CC(O)CN(CC(C)O)c1ccc2c(c1)Cc1cc([N+](=O)[O-])ccc1-2 (stereo unspecified) 3.66 µM
O=C(Cc1nc2ccccc2[nH]c1=O)c1ccc(Cl)cc1 18.4 µM
COc1cc(/C=C2/SC(=S)N(CCC(=O)Nc3ccccc3)C2=O)cc(OC)c1OC 18.4 µM
COc1ccc(-c2cnc3c(NC=O)cc(-c4ccoc4)cn23)cc1OC 11.2 µM
CCOC(=O)c1ccc(/C=C2/C=C(c3ccccc3)N(c3ccc(Cl)c(C(=O)O)c3)C2=O)cc1 20.6 µM
CCCCOc1ccc(-c2cc(C(F)(F)F)c(C#N)c(SCC(=O)O)n2)cc1 18.4 µM
O=C(O)CCCN1C(=O)/C(=C\C(Cl)=C\c2ccccc2)SC1=S 4.44 µM
COc1ccc(C(=O)C[n+]2cccc3cc(Cl)ccc32)cc1 18.4 µM
CCCNc1c(F)c(F)c2c(C)c3ccccc3nc2c1F 14 µM
COc1ccc2o/c(=N/NC(=O)c3cccs3)c(C(N)=O)cc2c1 3.96 µM
